Compound activity as filed in PubChem.
ELG1 repair inh = blocks ELG1-dependent DNA repair in HEK293T cells; HEK293T ELG1-luciferase reporter, luminescence, 16 h; DNA damage induced by 5-fluorouridine; Potency, µM (titrated, usually from 46.1 µM), for inactives: at the top dose activity change, negative = inhibition, most hits filed as inhibitors; 330,000 compounds, 2.3% hits; AID 504467; also: potency is read from the fitted curve at half-maximal effect; % is scaled to controls: 0 for no effect and ±100 for the full control effect; nearly all actives have a fitted effect of over 55% in size
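DMSO vehicle served as the neutral condition. Each well held 2,000 cells given 5-fluorouridine plus compound; after 16 hr at 37 °C/5% CO2, ONE-Glo was added and luciferase measured 30 min later.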
BRCA1 expr up = activators of BRCA1 expression | MCF7-BRCA1-FFLuc reporter, luminescence, 48 h; response scale: scaled: vehicle 0%, 10 µM genistein 100% | Potency, µM (series often up to 46.1 µM), for inactives: top-dose activation, hits mostly activators | 380,000 compounds, 1.1% hits | AID 624202; also: potency is read from the fitted curve at half-maximal effect; nearly all actives have a fitted effect of over 80% in size
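MCF7-BRCA1-FFLuc, 2000 cells/well; 2 h attach, 37 °C/5% CO2; compound 48 h; luciferase substrate 15 min; luminescence end-point. Norm. to genistein 10 microM max activation and DMSO; concentration-response curves fitted.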
Giardia kill = kills Giardia lamblia; 340,000 compounds, 0.15% hits; activity change, % at 7.66 µM, hits read low; Giardia lamblia trophozoite viability; in the data active = activity change below about -80%; inconclusive = between about -30% and that limit;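 also: parasites exposed to compound for two days anaerobically before the ATP read; % is scaled to controls: 0 for no effect and ±100 for the full control effect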
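ATP-content bioluminescence gauges trophozoite survival. Cells (100/well) receive compound and incubate anaerobically for 48 hrs at 37 deg C; detection reagent follows for 15-30 min at room temperature.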
p53 reactivation = restores transcriptional activity of mutant p53; 320,000 compounds, 0.063% hits; H1299 p53-A138V BP100-luciferase reporter, luminescence, 24 h; AID 504706; Potency, µM (doses to about 92.2 µM), for the others: at the highest dose activity change, positive = activation, most hits filed as activators; also: potency is read from the fitted curve at half-maximal effect; % of control where 0% means no effect; nearly all actives have a fitted effect of over 45% in size
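H1299 (p53-null), stable ts p53-A138V + BP100-Luc; 1000 cells/well, Opti-MEM/10% FBS; cpd 4 pt, 1:5; 24 h, 37 deg C, 5% CO2; detection reagent 10 min RT; luminescence.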
Gal4-VP16 FLuc = counter-screen for ROR gamma inhibitors: Gal4-VP16 reporter; Drosophila S2 Gal4-VP16 UAS-luciferase, luminescence, 20 h; 310,000 compounds, 3.5% hits; Potency, µM (series often up to 53.6 µM), for the others: at the highest dose activity, negative = inhibition, hits mostly inhibitors; AID 2546;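 also: Gal4-VP16 expression switched on by copper sulfate through the metallothionein promoter; potency is read from the fitted curve at half-maximal effect; % is scaled to controls: 0 for no effect and ±100 for the full control effect; nearly all actives have a fitted effect of over 50% in size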
RORgamma inh = inhibitors of mouse ROR gamma transcriptional activity | AID 2551 | 310,000 compounds, 5.4% hits | Potency, µM (top dose mostly 53.6 µM), inactives show at the top dose activity change, negative = inhibition, actives largely listed as inhibitors | P51450 | Drosophila S2 Gal4-RORgamma UAS-luciferase reporter, 20 h; also: potency is read from the fitted curve at half-maximal effect; % is scaled to controls: 0 for no effect and ±100 for the full control effect; nearly all actives have a fitted effect of over 60% in size
Target sequence (P51450 whole entry, looked up, the tested form may be a part): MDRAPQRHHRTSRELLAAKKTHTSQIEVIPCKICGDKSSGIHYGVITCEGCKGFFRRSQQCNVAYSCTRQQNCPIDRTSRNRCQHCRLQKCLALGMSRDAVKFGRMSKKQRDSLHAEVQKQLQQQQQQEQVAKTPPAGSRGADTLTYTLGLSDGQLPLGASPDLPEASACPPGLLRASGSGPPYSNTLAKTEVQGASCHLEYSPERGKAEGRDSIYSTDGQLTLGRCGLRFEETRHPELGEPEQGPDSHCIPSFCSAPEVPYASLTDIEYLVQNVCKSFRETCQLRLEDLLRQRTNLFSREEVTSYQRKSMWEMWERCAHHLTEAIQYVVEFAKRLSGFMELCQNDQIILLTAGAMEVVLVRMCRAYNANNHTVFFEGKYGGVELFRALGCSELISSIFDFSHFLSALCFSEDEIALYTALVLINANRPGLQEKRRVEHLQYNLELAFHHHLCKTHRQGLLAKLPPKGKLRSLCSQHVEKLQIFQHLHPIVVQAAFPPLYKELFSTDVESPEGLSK
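Drosophila Schneider cells stably carrying a metallothionein-driven Gal4 DBD–ROR gamma fusion and a UAS-Photinus luciferase reporter were exposed to compound for 1 hr, then induced with copper sulfate (700 uM final) for 20 hr at ambient temperature before luminescence reading.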
Numbers without * were called inactive; [ ] = remark or other dose. Hits are enriched below; roughly 7.6% of the tested compounds scored in any of these assays. Unless noted, calls follow the shape of the dose curve; as a rule, active = well fitted curve in the direction sought with a large enough effect; inconclusive = small, poorly fitted or top-dose-only effect, or another doubt; inactive = no such curve, though single readings can be large; an effect the other way counts as inactive or inconclusive.

For COc1ccc(-c2csc(NC(=O)Cc3ccccc3F)n2)cc1OC the results were ELG1 repair inh 16µM*, BRCA1 expr up -36%, Giardia kill 3, p53 reactivation 1%, Gal4-VP16 FLuc 8% and RORgamma inh 26%.
Screening Cc1ccc(Sc2c(C)nn(C(=O)c3cccc(S(=O)(=O)N4CCOCC4)c3)c2C)cc1 returned ELG1 repair inh -14%, BRCA1 expr up -4%, Giardia kill 2, p53 reactivation -2%, Gal4-VP16 FLuc 3% and RORgamma inh -8%.
Screening O=C(CSc1nnc(-c2ccc(Cl)cc2)n1-c1ccc(Cl)cc1)N/N=C/c1ccco1 returned ELG1 repair inh 23µM*, BRCA1 expr up -48%, Giardia kill 4, p53 reactivation -7%, Gal4-VP16 FLuc inconclusive and RORgamma inh -37%.
Screening COCCn1c(-c2ccc(-c3ccc([N+](=O)[O-])cc3Br)o2)nc2c1c(=O)[nH]c(=O)n2CC(C)C returned ELG1 repair inh 10µM*, BRCA1 expr up -46%, Giardia kill 1, p53 reactivation -1%, Gal4-VP16 FLuc -3% and RORgamma inh 0%.
For O=C(NCc1cccnc1)C1CC(=O)N(C2CCCCC2)C1 (stereo not given) the results were ELG1 repair inh -26%, BRCA1 expr up 1%, Giardia kill -4, p53 reactivation 3%, Gal4-VP16 FLuc -4% and RORgamma inh 1%.
For CCN(c1ccc(NC(=O)CCc2nc3sc4c(c3c(=O)[nH]2)CCCC4)cc1)C(C)C the results were ELG1 repair inh 12%, BRCA1 expr up -36%, Giardia kill -16 and p53 reactivation -6%.
Screening Cc1ccc(NC2=C/C(=N\S(=O)(=O)c3cccs3)c3ccccc3C2=O)c(C)c1 returned ELG1 repair inh inconclusive, BRCA1 expr up -97%, Giardia kill -22, p53 reactivation -25%, Gal4-VP16 FLuc inconclusive and RORgamma inh inconclusive.
For CCc1nc2ccccc2c(C(=O)OCc2nc3ccccc3c(=O)[nH]2)c1C the results were ELG1 repair inh 13µM*, BRCA1 expr up -60%, Giardia kill -1 and p53 reactivation 5%.
Screening COc1ccc(C(C(=O)NCC2CCCO2)N(C(=O)CNC(=O)c2ccco2)c2cc(C)cc(C)c2)cc1OC (stereo not given) returned ELG1 repair inh 12%, BRCA1 expr up -1%, Giardia kill -13, p53 reactivation 7%, Gal4-VP16 FLuc 0% and RORgamma inh -19%.
Screening NNc1nc2ccccc2nc1C(F)(F)F returned ELG1 repair inh inconclusive, BRCA1 expr up 0%, Giardia kill -5, p53 reactivation 0%, Gal4-VP16 FLuc -1% and RORgamma inh -44%.
S=c1nccc(-c2cccs2)[nH]1 was read as ELG1 repair inh -2%, BRCA1 expr up -12%, Giardia kill 28, p53 reactivation -2%, Gal4-VP16 FLuc 7.9µM* and RORgamma inh 4µM*.
Cc1noc(C)c1S(=O)(=O)N1CCCC(C(=O)Nc2ccc(C(C)C)cc2)C1 (stereo not given) was read as BRCA1 expr up 0%.
For O=C(NCc1ccccc1)c1cc[n+]([O-])cc1 the results were ELG1 repair inh 5%, BRCA1 expr up -2%, Giardia kill 27, p53 reactivation 0%, Gal4-VP16 FLuc -3% and RORgamma inh -24%.
CC(C)(Oc1ccc(Cl)cc1)C(=O)OCn1nnc2ccccc2c1=O was read as ELG1 repair inh 6%, BRCA1 expr up -3%, Giardia kill -10, p53 reactivation 6%, Gal4-VP16 FLuc 2.5µM* and RORgamma inh inconclusive.
`COc1ccccc1NS(=O)(=O)c1cccc(C(=O)N/N=C/c2ccc(C)o2)c1` gave ELG1 repair inh 7%, BRCA1 expr up 8%, Giardia kill -3, p53 reactivation -5%, Gal4-VP16 FLuc 14µM* and RORgamma inh 11µM*.
